# Screening data deposited in PubChem BioAssay by National Center for Advancing Translational Sciences (NCATS).
# HepG2 tox – HepG2 cytotoxicity, counter-screen for TGF-b inhibitors; HepG2 CAGA-GFP viability, ATP luminescence, 18 h; Potency, µM (top dose mostly 46.1 µM), actives largely listed as cytotoxic; hit rate 0.76% among 410,000
#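 HepG2 CAGA-GFP cells (1000/well, DMEM with 1% FBS) received compound, then TGF-beta at 500 pg/mL final, and were incubated 18 hours at 37 degrees C. Viability was read by CellTiter-Glo luminescence. Media-only wells were set as complete cell-killing and DMSO as no toxicity.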
# TDP1 cell noCPT – qHTS for Inhibitors of human tyrosyl-DNA phosphodiesterase 1 (TDP1): qHTS in cells in absence of CPT | DT40 Tdp1-/- hTDP1 cells, no CPT, ATP luminescence, 48 h | Potency, µM (series often up to 46.2 µM), most hits filed as inhibitors | hit rate 15% among 420,000 | AID 686978, 2013; note: nearly all actives have a fitted effect of over 55% in size
#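 Readout: luminescence from CellTiter-Glo after 30 min in the dark at RT. Cells: DT40 Tdp1-/- with stable hTDP1, 400/well. Exposure: compounds alone, ≥48 hr, 37 °C.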
# TDP1 block – TDP1 (human) enzyme inhibition; Q9NUW8; AID 485290; hit rate 0.28% among 350,000; Potency, µM (top dose mostly 130 µM), hits mostly inhibitors; recombinant TDP1, AlphaScreen DNA substrate cleavage; note: nearly all actives have a fitted effect of over 40% in size
# Target sequence (Q9NUW8 whole entry, looked up): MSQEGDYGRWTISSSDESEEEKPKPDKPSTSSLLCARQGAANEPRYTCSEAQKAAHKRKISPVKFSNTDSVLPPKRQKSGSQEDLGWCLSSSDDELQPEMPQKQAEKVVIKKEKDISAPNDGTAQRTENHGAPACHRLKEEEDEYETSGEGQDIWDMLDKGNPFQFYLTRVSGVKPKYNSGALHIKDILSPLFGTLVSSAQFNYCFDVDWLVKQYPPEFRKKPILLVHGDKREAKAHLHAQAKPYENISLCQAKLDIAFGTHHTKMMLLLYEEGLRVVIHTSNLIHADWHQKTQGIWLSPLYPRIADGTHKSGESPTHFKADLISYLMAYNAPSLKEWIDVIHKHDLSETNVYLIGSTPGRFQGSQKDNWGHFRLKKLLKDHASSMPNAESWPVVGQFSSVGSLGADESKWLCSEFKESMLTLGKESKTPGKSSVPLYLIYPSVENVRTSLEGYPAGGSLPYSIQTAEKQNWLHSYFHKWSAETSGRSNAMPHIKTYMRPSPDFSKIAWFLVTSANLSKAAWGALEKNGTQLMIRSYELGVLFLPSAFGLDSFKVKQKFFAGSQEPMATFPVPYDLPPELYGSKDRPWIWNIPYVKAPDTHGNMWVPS
#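 Enzyme-compound mixtures sat 15 min at room temperature, followed by a 5 min reaction with 15 nM final substrate and 10 min with AlphaScreen beads. Recombinant human Tdp1 was used at 1 nM final.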
# TGFb inhibitor – TGF-b pathway inhibition | HepG2 CAGA-GFP TGF-b/SMAD3 reporter, GFP fluorescence, 18 h; TGF-beta stimulated, 500 pg/mL final | Potency, µM (top dose mostly 46.1 µM), most hits filed as inhibitors | hit rate 1.2% among 410,000; note: nearly all actives have a fitted effect of over 65% in size
#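 Inhibition was scored as loss of TGF-beta-induced (500 pg/mL final, 18 hours, 37 degrees C) GFP in HEPG2 cells carrying a CAGA-GFP reporter, in DMEM with 1% FBS. Well GFP was summed per cell; Activity was normalised to unstimulated and stimulated DMSO wells, then concentration-response fitting.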
# IL-1B inflam inh – inhibitors of inflammasome signaling (IL-1 beta secretion). THP-1 LPS/ATP IL-1B secretion, AlphaLISA, 16 h; stronger effect = lower value. activity change, % at 57.5 µM. hit rate 4.7% among 360,000. AID 743279; in the data active = activity change below about -50%; inconclusive = mostly about -30% to -49%
#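 THP-1 cells pretreated 1 hr with compounds (up to 57.5 uM final), then stimulated with LPS (250 ng/mL final) plus ATP (1.25 mM final); secreted IL-1B measured by AlphaLISA after 16 hr, decreased signal indicating inhibition.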
# TDP1 cell CPT – growth inhibition of DT40 Tdp1-/-;hTDP1 cells with camptothecin (screen for TDP1 inhibitors). chicken DT40 Tdp1-/-;hTDP1 cells + 20 nM CPT, ATP luminescence, 48 h. Potency, µM (series often up to 46.2 µM), hits mostly inhibitors. hit rate 12% among 420,000. AID 686979; note: nearly all actives have a fitted effect of over 55% in size
#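 Chicken DT40 Tdp1-/- cells complemented with human TDP1, 400 cells/well, exposed to compounds plus 20 nM camptothecin for at least 48 h at 37 C; viability read as ATP content by CellTiter-Glo luminescence.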
# Hits are given with their value; 0 = inactive; ? = inconclusive; - = not tested or not shown; [ ] = another dose, or the depositor's remark. Shown are actives, neighbours in structure and some others; about 19% of the full set was active somewhere. Unless noted, calls come from the whole dose curve; as a rule, active = well fitted curve in the direction sought with a large enough effect; inconclusive = small, poorly fitted or top-dose-only effect, or another doubt; inactive = no such curve, though single readings can be large; an effect the other way counts as inactive or inconclusive.
SMILES,HepG2 tox,TDP1 cell noCPT,TDP1 block,TGFb inhibitor,IL-1B inflam inh,TDP1 cell CPT
CC(C)(C)n1nnnc1C(c1cc2ccccc2o1)N1CCCC1 (centres undefined),-,0,-,-,0,0
CC(=O)c1cccc(-n2c(=O)c3c4c(sc3n(Cc3cccc(C)c3)c2=O)CN(C(C)=O)CC4)c1,0,15µM,0,0,-,16µM
O=[N+]([O-])c1ccc(-c2nnc(-c3ccccc3)c(N3CCOCC3)n2)cc1,0,?,0,0,0,0
CCOC(=O)c1cn(Cc2ccccc2)c(C(=O)OC(C)(C)C)c1O,0,0,-,0,0,23µM
CS(=O)(=O)N1CCN(c2nc(-c3cccs3)nc3ccccc23)CC1,-,11.2µM,0,-,-,15.8µM
CC(C)c1ccc(NC2CCCN(C(=O)CC3CCCC3)C2)cc1 (centres undefined),0,10.3µM,0,?,0,20.6µM
Cc1ccc(C(=O)NCc2ccc(N(C)C)cc2)cc1NC(=O)c1nsc2ccccc12,0,16µM,0,0,-,?
CCOC(=O)c1cccc(NC(=O)NCCc2c(C)nn(C)c2C)c1,0,?,0,0,-,0
COC(=O)C1=C(C(=O)OC)[C@@H]2N(C)c3ccc(OC)cc3[C@@]23C[C@@H](C(=O)OC)N(S(=O)(=O)c2ccc(C#N)cc2)C3=N1,-,-,0[12.3 µM],-,-,-
CC(=O)N1CCN(Cc2nc3cc([N+](=O)[O-])ccc3n2C)CC1,0,?,-,0,0,6.5µM
CCOc1cccc(C2c3c(oc4cc(C)c(C)cc4c3=O)C(=O)N2c2nc(C)c(C)s2)c1 (centres undefined),0,0,0,0,-,0
Cc1ccc(C(=O)N/C(=C\c2ccccc2)C(=O)OCc2ccccc2)cc1,0,?,0,0,-50.7,29.1µM
CN(C)CCN(C(=O)c1ccco1)c1nc2c(F)cc(F)cc2s1,0,?,0,0,-,?
O=S(=O)(c1ccc(-c2csc(Nc3ccc(F)cc3)n2)cc1)N1CCCC1,0,11.6µM,0,?,0,11.6µM
COc1ccc(/C=C2\SC(=NCc3ccccc3)N(Cc3ccccc3)C2=O)cc1OC,0,?,0,0,0,0
Cc1ccc(S(=O)(=O)N(C)Cc2nc(-c3ccncc3)no2)cc1,0,?,0,0,0,?
Cc1ccc2ncnc(NCCC(=O)O)c2c1,0,0,0,0,0,?
Cc1cc(C)cc(Nc2cc(C(=O)NC3CCC(C)CC3)c3ccccc3n2)c1 (centres undefined),0,9.2µM,0,?,-,?
Cc1ccccc1OCC(O)CN1CCN(CC(O)COc2ccccc2C)CC1 (centres undefined),0,?,0,0,0,?
CC(C)(C)c1ccc(C(=O)N2CCCC2c2cccs2)cc1 (centres undefined),0,?,0[0.0935 µM],?,-99,0
Clc1ccc(-c2nc(NCCCN3CCOCC3)c3ccccc3n2)cc1,0,18µM,0,?,-75,?
CC(=O)N1CCc2c(sc3c2c(=O)n(-c2ccccc2)c(=O)n3Cc2cccc(C(F)(F)F)c2)C1,0,18µM,0,?,-,16µM
CCc1nc2nc(C)c(NS(=O)(=O)c3ccc(C)c(C)c3)c(=O)n2[nH]1,0,0,0,0,0,0
CCC(C)N1CCC2(CC1)N=c1c(c3c4c5c(C)c(O)c3c(O)c1=NC(=O)C(C)=CC=C[C@H](C)[C@H](O)[C@@H](C)[C@@H](O)[C@@H](C)[C@H](OC(C)=O)[C@H](C)[C@@H](OC)C=CO[C@@](C)(O5)C4=O)N2 (some centres undefined),0,18µM,-,0,?,13µM
O=C1CCCC2=C1C(c1ccncc1)c1c(nc(SCc3ccccc3Cl)[nH]c1=O)N2 (centres undefined),0,0,0,0,0,0
SMILES,HepG2 tox,TDP1 cell noCPT,TDP1 block,TGFb inhibitor,IL-1B inflam inh,TDP1 cell CPT
Clc1ccc(CSc2nccn2Cc2ccccc2)cc1,0,16.4µM,0,?,-73.1,?
CNc1cncc(-c2cc(OC)ccc2OC)n1,0,0,-,0,0,0
O=C(NCCN1C(=O)S/C(=C\c2ccccc2)C1=O)c1cc(S(=O)(=O)N2CCOCC2)c(Cl)cc1Cl,0,4.1µM,0,0,0,21µM
CCN(CC)C(=O)Oc1ccc2c(=O)c(-c3ccc(OC)cc3)c(C)oc2c1,0,0,0,0,0,0
Cc1ccccc1OCC(=O)Nc1ccc2c(c1)Cc1ccccc1-2,0,0,0,0,0,0
Cc1cccc(OCCNc2ccc([N+](=O)[O-])cn2)c1,0,?,0,0,0,0
CN(C(=O)CSc1nc(N)c2c3c(sc2n1)CSC(C)(C)C3)c1ccccc1,0,16µM,0,?,-55,16µM
CN(C)CCNC(=O)C(=O)NCC(c1cccnc1)N1CCN(c2ccccc2)CC1 (centres undefined),0,0,0,0,-,0
CC(C)C1C(=O)N(Cc2cn(Cc3ccco3)nn2)CCS(=O)(=O)N1Cc1ccc(-c2ccc(Cl)c(Cl)c2)cc1 (centres undefined),0,3.26µM,-,?,0,4.61µM
COc1cccc(CNc2nc3cc(-c4cscc4C)sc3c(=O)n2C)c1,0,21µM,-,?,-57,?
O=C(Cc1ccc(F)cc1)NCc1ccc2c(c1)CCN2C(=O)c1ccc(F)cc1,0,9.2µM,0,0,-,?
CCOC(=O)C1CCCN(c2c(C(=O)c3ccccc3)cnc3ccc(OC)cc23)C1 (centres undefined),0,21µM,0,0,0,15µM
Nc1ncnc2nn(C3OC(CO)C(O)C3O)nc12 (centres undefined),0,1.84µM,-,?,0,4.11µM
Cc1cccc(NNC(=O)C(=O)NNc2cccc(C)c2)c1,0,0,0,0,0,0
COC(=O)c1cc2occc2n1Cc1ccc(F)cc1Cl,0,0,0,0,-,0
Cc1ccc(CN2CCC[C@]3(N[C@H](c4ccc(C)cc4)[C@@H]4C(=O)N(C)C(=O)[C@@H]43)C2=O)cc1,0,?,-,0,0,?
CC(C)(C)OC(=O)N1CCC(C(=O)Nc2ccc(C(=O)NCc3ccccc3)cc2)CC1,0,15µM,-,0,0,16µM
O=C(CSc1nccn1Cc1ccccc1)Nc1ccc2c(c1)OCCO2,0,0,0,0,-,0
COC(=O)c1ccc(C2NC(c3ccc4c(c3)OCO4)=CC(c3ccccc3O)N2)cc1 (centres undefined),0,6.31µM,-,11.2µM,-,7.08µM
Cc1cc(C)c2oc(-c3ccc(C)c(NC(=O)/C=C/c4ccco4)c3)nc2c1,0,?,0,?,-,?
